In PubChem BioAssay (Tox21):
“And” between values parts separate entries of the source, which are not always exact repeats. Equal values may be shown once. Records with an inconclusive call do not appear. Entries that show only a call come without a potency. More than one record can exist for a structure, and the calls need not agree. The source made the active and inactive calls. Unless noted, the call rests on the fitted dose curve; in most records, active means well fitted curve in the direction sought with a large enough effect in the repeat runs; inconclusive means weak or mixed curves; inactive means no such curve, though single readings can be large; an effect the other way counts as inactive or inconclusive.

What was measured:
[1] = qHTS assay to identify small molecule antagonists of the glucocorticoid receptor (GR) signaling pathway - cell viability counter screen (AID 720693); further: nearly all actives have a fitted effect of over 55% in size
[2] = qHTS assay for identifying genotoxic compounds that show differential cytotoxicity against isogenic chicken DT40 cell lines with known DNA damage response pathways - wild type cell line (AID 743012); further: nearly all actives have a fitted effect of over 60% in size; further: potency means the concentration at half of the fitted maximal effect
Outline: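 Wild-type DT40 cells (300/well) exposed to compounds for 40 hours at 37 C/5% CO2. Viability read by CellTiter-Glo luminescence after 30 min at room temperature.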

[3] = qHTS assay for identifying genotoxic compounds that show differential cytotoxicity against isogenic chicken DT40 cell lines with known DNA damage response pathways - Rev3 mutant cell line (AID 743014); further: nearly all actives have a fitted effect of over 55% in size; further: potency means the concentration at half of the fitted maximal effect
[4] = qHTS assay for identifying genotoxic compounds that show differential cytotoxicity against isogenic chicken DT40 cell lines with known DNA damage response pathways - Rad54/Ku70 mutant cell line (AID 743015); further: nearly all actives have a fitted effect of over 60% in size; further: potency means the concentration at half of the fitted maximal effect
[5] = qHTS assay to identify small molecule antagonists of the androgen receptor (AR) signaling pathway - cell viability counter screen (AID 743033; further: nearly all actives have a fitted effect of over 45% in size)
[6] = qHTS assay to identify small molecule antagonists of the androgen receptor (AR) signaling pathway using the MDA cell line - cell viability counter screen (AID 743041; further: nearly all actives have a fitted effect of over 45% in size; further: potency means the concentration at half of the fitted maximal effect)
Outline: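 Viability counter screen run alongside the AR antagonist reporter: cells seeded 5 h before compound, R1881 added, 16 h incubation at 37C without CO2, fluorescent CellTiter-Fluor signal quantified.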

[7] = qHTS assay to identify small molecule antagonists of the thyroid receptor (TR) signaling pathway - cell viability counter screen (AID 743064); further: nearly all actives have a fitted effect of over 50% in size; further: potency means the concentration at half of the fitted maximal effect
Outline: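 Counter screen for cytotoxicity: compound plus T3 (1 nM final) on GH3.TRE-Luc cells, 23.5 h at 37 °C, then fluorescence viability readout with CellTiter-Fluor.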

[8] = qHTS assay to identify small molecule antagonists of the estrogen receptor alpha (ER-alpha) signaling pathway - cell viability counter screen (AID 743074; calls by dose curve;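 further: HEK293 cells carrying ER-alpha-UAS-bla reporter stimulated with 17beta-estradiol; nearly all actives have a fitted effect of over 45% in size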)
[9] = qHTS assay to identify small molecule antagonists of the estrogen receptor alpha (ER-alpha) signaling pathway using the BG1 cell line - cell viability counter screen (AID 743081);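 further: compound given together with 17beta-estradiol as the ER stimulus; nearly all actives have a fitted effect of over 45% in size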; further: potency means the concentration at half of the fitted maximal effect
[10] = target: Aromatase (Homo sapiens) (UniProt P11511); experiment: qHTS assay to identify aromatase inhibitors (AID 743083); further: series mostly up to about 70 µM; nearly all actives have a fitted effect of over 55% in size
[11] = target: Estrogen receptor (Homo sapiens) (UniProt P03372); experiment: qHTS assay to identify small molecule antagonists of the estrogen receptor alpha (ER-alpha) signaling pathway (AID 743069; active means well fitted curve in the direction sought with a large enough effect in the signal ratio in the repeat runs, not every such curve was filed as active; the % refers to the signal ratio; further: potency means the concentration at half of the fitted maximal effect)
Outline: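 Estradiol-stimulated ER-alpha-UAS-bla HEK293 cells, 18 hr compound exposure at 37C. LiveBLAzer B/G substrate, 2 hr RT, fluorescence read.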

[12] = target: Estrogen receptor (Homo sapiens) (UniProt P03372); experiment: qHTS assay to identify small molecule agonists of the estrogen receptor alpha (ER-alpha) signaling pathway (AID 743075; calls by dose curve;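 further: HEK293 GripTite cells with ER-alpha and UAS-driven beta-lactamase reporter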)
[13] = target: Estrogen receptor (Homo sapiens) (UniProt P03372); experiment: qHTS assay to identify small molecule agonists of the estrogen receptor alpha (ER-alpha) signaling pathway using the BG1 cell line (AID 743079); further: nearly all actives have a fitted effect of over 20% in size; further: potency means the concentration at half of the fitted maximal effect
[14] = qHTS assay to identify small molecule antagonists of the estrogen receptor alpha (ER-alpha) signaling pathway using the BG1 cell line (AID 743080; calls by dose curve;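 further: BG1 cells stimulated with 17beta-estradiol alongside compound; series mostly up to about 70 µM; nearly all actives have a fitted effect of over 25% in size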)
Outline: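 Quantitative HTS on the Tox21 10K library: BG1 cells with endogenous ER-alpha and ERE-luciferase reporter, 17beta-estradiol stimulation, 21.5 h compound exposure, luminescence endpoint with parallel fluorescence cytotoxicity counter-read.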

[15] = qHTS assay to identify small molecule antagonists of the thyroid receptor (TR) signaling pathway (AID 743065); further: nearly all actives have a fitted effect of over 55% in size; further: potency means the concentration at half of the fitted maximal effect
Outline: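 GH3.TRE-Luc rat pituitary cells carrying two TR response elements driving luciferase were plated for 4 h, given compound plus 1 nM T3 (final), and incubated 23.5 h at 37 C. ONE-Glo luminescence measured reporter inhibition; CellTiter-Fluor fluorescence tracked cytotoxicity.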

[16] = test system: thyroid hormone receptor (rat, GH3 cells); experiment: qHTS assay to identify small molecule agonists of the thyroid receptor (TR) signaling pathway (AID 743066; calls by dose curve)
[17] = target: Androgen receptor (Homo sapiens) (UniProt P10275); experiment: qHTS assay to identify small molecule antagonists of the androgen receptor (AR) signaling pathway (AID 743035; active means well fitted inhibition curve with a large enough effect in the signal ratio in the repeat runs, not every such curve was filed as active; the % refers to the signal ratio)
Outline: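 HEK293 cells stably carrying UAS-beta-lactamase reporter, 2,000/well, given compounds plus R1881 agonist and incubated 16 h at 37C. LiveBLAzer B/G FRET substrate then added for 2 h at room temperature before fluorescence reading.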

[18] = target: Androgen receptor (Homo sapiens) (UniProt P10275); experiment: qHTS assay to identify small molecule agonists of the androgen receptor (AR) signaling pathway (AID 743036; active means well fitted activation curve with a large enough effect in the signal ratio in the repeat runs, with a control signal flat, not every such curve was filed as active; the % refers to the signal ratio)
Outline: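 In this Tox21 qHTS, 2,000 HEK293 AR-bla cells per well were incubated with compounds for 16 h at 37C and 5% CO2. Fluorescence intensity was recorded 2 h after adding LiveBLAzer B/G FRET substrate at room temperature.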

[19] = target: Androgen receptor (Homo sapiens) (UniProt P10275); experiment: qHTS assay to identify small molecule agonists of the androgen receptor (AR) signaling pathway using the MDA cell line (AID 743040; further: nearly all actives have a fitted effect of over 20% in size)
Outline: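 Luminescence from ONE-Glo, read after 30 min at room temperature, reflects MMTV-driven luciferase in MDA-kb2 cells (AR- and GR-responsive). Treatment lasted 16 h at 37C, 0% CO2.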

[20] = target: Androgen receptor (Homo sapiens) (UniProt P10275); experiment: qHTS assay to identify small molecule antagonists of the androgen receptor (AR) signaling pathway using the MDA cell line (AID 743042; further: nearly all actives have a fitted effect of over 55% in size)
Outline: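 MDA-kb2 cells (human breast carcinoma, stably carrying an MMTV-luciferase reporter responsive to AR and GR) were plated at 3,000 cells/well and preincubated 5 hr at 37C, then given compound plus R1881 agonist for 16 h. ONE-Glo luminescence was read.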

Aromatase (Homo sapiens), sequence (P11511 whole entry, looked up): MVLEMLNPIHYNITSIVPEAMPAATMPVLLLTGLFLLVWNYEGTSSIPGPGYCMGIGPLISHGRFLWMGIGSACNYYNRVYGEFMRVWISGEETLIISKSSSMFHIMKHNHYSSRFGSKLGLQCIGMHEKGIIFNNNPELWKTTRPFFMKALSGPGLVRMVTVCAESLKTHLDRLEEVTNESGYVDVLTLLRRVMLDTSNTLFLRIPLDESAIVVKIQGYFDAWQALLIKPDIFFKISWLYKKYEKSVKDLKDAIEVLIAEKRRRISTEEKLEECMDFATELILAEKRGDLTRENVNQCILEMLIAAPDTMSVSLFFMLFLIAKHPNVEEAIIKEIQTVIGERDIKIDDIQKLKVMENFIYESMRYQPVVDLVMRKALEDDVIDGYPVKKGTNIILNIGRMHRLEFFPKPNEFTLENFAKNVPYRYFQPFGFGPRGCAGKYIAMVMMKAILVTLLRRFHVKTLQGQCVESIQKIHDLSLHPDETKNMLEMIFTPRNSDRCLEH
Estrogen receptor (Homo sapiens), sequence (P03372 whole entry, looked up): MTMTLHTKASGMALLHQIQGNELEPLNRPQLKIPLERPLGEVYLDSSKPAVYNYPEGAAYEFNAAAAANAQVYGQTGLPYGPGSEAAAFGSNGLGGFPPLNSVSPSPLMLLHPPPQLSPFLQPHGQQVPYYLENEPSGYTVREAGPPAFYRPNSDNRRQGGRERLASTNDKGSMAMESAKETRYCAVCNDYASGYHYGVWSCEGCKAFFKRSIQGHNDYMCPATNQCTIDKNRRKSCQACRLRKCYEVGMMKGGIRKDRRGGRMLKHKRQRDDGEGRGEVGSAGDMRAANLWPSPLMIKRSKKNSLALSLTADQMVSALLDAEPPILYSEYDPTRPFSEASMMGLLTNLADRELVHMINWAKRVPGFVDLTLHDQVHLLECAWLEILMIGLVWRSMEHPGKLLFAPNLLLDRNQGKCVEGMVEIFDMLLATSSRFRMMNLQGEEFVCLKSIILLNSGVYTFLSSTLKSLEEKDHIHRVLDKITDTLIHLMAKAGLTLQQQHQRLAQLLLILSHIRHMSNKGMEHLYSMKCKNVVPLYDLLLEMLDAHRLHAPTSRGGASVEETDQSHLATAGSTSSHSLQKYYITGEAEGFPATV
Androgen receptor (Homo sapiens), sequence (P10275 whole entry, looked up): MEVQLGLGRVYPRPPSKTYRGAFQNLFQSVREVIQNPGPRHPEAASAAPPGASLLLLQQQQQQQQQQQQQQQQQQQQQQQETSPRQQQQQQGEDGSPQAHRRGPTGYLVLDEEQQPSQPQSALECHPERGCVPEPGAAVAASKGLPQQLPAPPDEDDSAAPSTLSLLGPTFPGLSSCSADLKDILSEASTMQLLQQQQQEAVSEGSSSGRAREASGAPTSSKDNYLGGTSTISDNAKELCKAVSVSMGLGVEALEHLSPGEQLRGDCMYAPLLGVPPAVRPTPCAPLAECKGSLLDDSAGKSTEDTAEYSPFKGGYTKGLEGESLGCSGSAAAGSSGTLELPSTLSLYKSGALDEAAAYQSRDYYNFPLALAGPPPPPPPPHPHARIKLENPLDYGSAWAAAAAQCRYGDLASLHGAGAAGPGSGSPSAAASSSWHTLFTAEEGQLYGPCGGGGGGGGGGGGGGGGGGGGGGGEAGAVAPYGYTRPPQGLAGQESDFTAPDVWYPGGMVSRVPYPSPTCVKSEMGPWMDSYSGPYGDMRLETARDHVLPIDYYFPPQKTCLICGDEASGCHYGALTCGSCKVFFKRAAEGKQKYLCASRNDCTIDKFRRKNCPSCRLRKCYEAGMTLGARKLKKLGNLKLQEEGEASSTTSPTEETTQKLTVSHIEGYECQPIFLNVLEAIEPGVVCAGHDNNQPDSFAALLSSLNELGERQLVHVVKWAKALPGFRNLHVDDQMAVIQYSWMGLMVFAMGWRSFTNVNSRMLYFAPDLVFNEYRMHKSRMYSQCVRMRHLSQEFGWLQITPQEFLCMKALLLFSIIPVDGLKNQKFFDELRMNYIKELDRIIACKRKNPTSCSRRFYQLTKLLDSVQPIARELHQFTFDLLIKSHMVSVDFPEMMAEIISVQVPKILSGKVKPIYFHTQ

Row | SMILES | outcome [1] | Potency [2] | Potency [3] | Potency [4] | Potency [5] | Potency [6] | Potency [7] | outcome [8] | Potency [9] | Potency [10] | Potency [11] | Potency [12] | Potency [13] | Potency [14] | Potency [15] | Potency [16] | outcome [17] | Potency [18] | Potency [19] | outcome [20]
1 | CCCSc1ccc2nc(NC(=O)OC)[nH]c2c1 | inactive | 227 nM (active) and 1.09 µM (active) | 359 nM (active) and 969 nM (active) | 452 nM (active) and 1.09 µM (active) | inactive | inactive | 452 nM (active) | inactive | inactive | inactive |  |  |  |  |  |  |  |  |  | 
2 | O=C(O)c1cc(=O)c2c(OCC(O)COc3cccc4oc(C(=O)O)cc(=O)c34)cccc2o1 | inactive | inactive | inactive | inactive | inactive | inactive |  | inactive | inactive | inactive | inactive | inactive | inactive | inactive |  |  |  |  |  | 
3 | O=C(O)c1ccc(C(=O)O)cc1 | inactive | inactive | inactive | inactive | inactive | inactive | inactive | inactive | inactive | inactive |  |  |  |  | inactive | inactive |  |  |  | 
4 | OCC(CO)(CBr)CBr | inactive | inactive | inactive | inactive | inactive | inactive | inactive | inactive | inactive | inactive |  |  |  |  | inactive | inactive |  |  |  | 
5 | O=P(OC(CCl)CCl)(OC(CCl)CCl)OC(CCl)CCl | inactive | 43.3 µM (active) | 30.5 µM (active) and 19.3 µM (active) | 54.2 µM (active) and 61.1 µM (active) | inactive | inactive |  | inactive | inactive |  | 54.9 µM [inhibitor] (active) | inactive | inactive |  | 61.1 µM (active) | inactive |  |  |  | 
6 | O=c1[nH]c(=O)n([C@H]2CCCO2)cc1F | inactive | inactive | inactive | inactive | inactive | inactive | inactive | inactive | inactive | inactive |  |  |  |  | inactive | inactive |  |  |  | 
7 | Cc1ccc(N(C)C)cc1 | inactive | inactive | inactive | inactive |  | inactive | inactive | inactive | inactive | inactive | inactive | inactive | 61.1 µM (active) |  | inactive | inactive | inactive | inactive | inactive | inactive
8 | CC1CCC(C(C)C)C(O)C1 (stereo unspecified) | inactive | inactive | inactive | inactive |  | inactive | inactive | inactive | inactive | inactive |  |  |  |  | inactive | inactive | inactive | inactive | inactive | inactive
9 | Nc1cc([N+](=O)[O-])ccc1O | inactive | inactive | inactive | inactive |  | 54.5 µM (active) and 60.8 µM (active) | 30.6 µM (active) and 60.8 µM (active) | inactive | 54.5 µM (active) | inactive |  |  |  |  | inactive | inactive |  | inactive | inactive | inactive
10 | CCCCCCCCC/C=C/CC1CC(=O)OC1=O (stereo unspecified) | inactive | inactive | 48.6 µM (active) | inactive | inactive | inactive | inactive | inactive | inactive |  |  |  |  |  |  | inactive |  |  |  | 
11 | O=S1(=O)CC=CC1 | inactive | inactive | inactive | inactive |  | inactive | inactive | inactive | inactive | inactive | inactive | inactive | inactive | inactive | inactive | inactive |  |  |  | 
12 | Cc1cccnc1 | inactive | inactive | inactive | inactive | inactive | inactive | inactive |  | inactive | inactive |  |  |  |  | inactive | inactive |  |  |  | 
13 | C=CCNC(N)=S | inactive | inactive | inactive | inactive | inactive | inactive | inactive | inactive | inactive | inactive |  |  |  |  | inactive | inactive |  |  |  | 
14 | CCCCCCCCCCCCCCO | inactive | inactive | inactive | inactive |  | inactive | inactive | inactive | inactive | inactive | inactive | inactive | inactive | inactive | inactive | inactive |  |  |  | 
15 | CCCCCC/C(C=O)=C\c1ccccc1 | inactive | inactive | inactive | inactive | inactive | inactive | inactive | inactive | inactive | inactive |  |  |  |  | inactive | inactive |  |  |  | 
16 | CCc1ccc(CCOc2ccc(CC3SC(=O)NC3=O)cc2)nc1 (stereo unspecified) | inactive | inactive and 68.6 µM (active) | inactive and 68.6 µM (active) | 11.9 µM (active) and 61.1 µM (active) | inactive | inactive | inactive | inactive | inactive | inactive | inactive | inactive |  | inactive |  | inactive |  |  |  | 
17 | Nc1ccccc1[N+](=O)[O-] | inactive | inactive | inactive | inactive | inactive | inactive | inactive | inactive | inactive | inactive |  |  |  |  | inactive | inactive |  |  |  | 
18 | CC(C)(C)[C@@H](O)[C@@H](Cc1ccc(Cl)cc1)n1cncn1 | inactive | inactive and 48.5 µM (active) | 30.6 µM (active) | 61.1 µM (active) | inactive | inactive | inactive | inactive | inactive | inactive |  |  |  |  | inactive | inactive |  |  |  | 
19 | O=C(O)[C@H](O)[C@@H](O)[C@H](O)[C@H](O)CO | inactive | inactive | inactive | inactive | inactive | inactive | inactive | inactive | inactive | inactive |  |  |  |  | inactive | inactive |  |  |  | 
20 | C[C@H]1C[C@H]2[C@@H]3CCC4=CC(=O)C=C[C@]4(C)[C@@]3(F)[C@@H](O)C[C@]2(C)[C@@]1(O)C(=O)CO | inactive | inactive | 27.3 µM (active) | inactive and 68.6 µM (active) | inactive | inactive | inactive | inactive | inactive | inactive |  |  |  |  | inactive | inactive |  |  |  | 
